These results are taken from PubChem BioAssay (Tox21).

A short description of test [1]: qHTS assay to identify small molecule agonists of the RXR signaling pathway - cell viability counter screen (AID 1159529). Also: nearly all actives have a fitted effect of over 50% in size. Also: potency is read from the fitted curve at half-maximal effect. A digest of the protocol:
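RXR-alpha-UAS-bla HEK 293T cells in medium with 2% charcoal-stripped FBS were pre-incubated 5 hr, then compound-treated 16 hr at 37 C. Viability was read by CellTiter-Glo luminescence in the same wells as the beta-lactamase assay, with tetraoctyl ammonium bromide as positive control.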
Background: In qHTS, concentration-response curves come from the screen itself.

The nature of test [2]: qHTS assay to identify small molecule antagonists of the retinoid acid receptor (RAR) signaling pathway - cell viability counter screen (AID 1159551). Also: nearly all actives have a fitted effect of over 35% in size. Also: potency is read from the fitted curve at half-maximal effect. A digest of the protocol:
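Cytotoxicity counter screen: ATP content quantified by CellTiter-Glo luminescence in C3RL4 cells treated 6 hr at 37 C with compound and retinol (1 uM final). Cells plated at 1,000/well and cultured overnight before dosing.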

A short description of test [3]: qHTS assay to identify small molecule antagonists of the retinoic acid receptor (RAR) signaling pathway (AID 1159552; also: nearly all actives have a fitted effect of over 50% in size; also: potency is read from the fitted curve at half-maximal effect). A digest of the protocol: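 Retinol signaling pathway inhibitors screened in C3RL4 RARE-luciferase reporter cells seeded overnight at 37 C, then compounds added with 1 uM (final) retinol as pathway substrate. After 6 hr at 37 C, luciferase luminescence read after 30 min at room temperature.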

The nature of test [4]: qHTS assay to identify small molecule agonists of the retinoic acid receptor (RAR) signaling pathway (AID 1159553). Also: potency is read from the fitted curve at half-maximal effect. The settings on record: C3RL4 RARE luciferase reporter, agonist, 6 h; activation: at 73.3 µM (top of the series) unless noted. A digest of the protocol: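 Luminescence was measured 30 min after luciferase reagent addition at room temperature. Before that, C3RL4 reporter cells (1,000 per well, plated overnight) were treated with compound for 6 hr at 37 C and 5% CO2.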

A short description of test [5]: qHTS assay to identify small molecule antagonists of the estrogen related receptor (ERR) signaling pathway from Tox21 library - cell viability counter screen (AID 1224834). Also: nearly all actives have a fitted effect of over 30% in size. Put shortly: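 CellTiter-Fluor fluorescence, read after 30 min at 37 C, measures viability of ERR cells. Cells plated at 2,000/well and incubated 6 h before pin-tool compound addition, then exposed 17.5 hours at 37 C.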

Test [6] addresses Luciferin 4-monooxygenase (Photinus pyralis) (UniProt P08659). Put plainly: qHTS assay to identify small molecule inhibitors of firefly luciferase (AID 1224835). Also: nearly all actives have a fitted effect of over 25% in size. Also: potency is read from the fitted curve at half-maximal effect. A digest of the protocol:
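Quantitative HTS format; KM concentrations of both substrates. Purified P. pyralis FLuc activity quantified from luminescence images.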

Test [7] is described as follows: qHTS assay to identify small molecule agonists of the constitutive androstane receptor (CAR) signaling pathway - cell viability counter screen (AID 1224836). Also: nearly all actives have a fitted effect of over 45% in size. Also: potency is read from the fitted curve at half-maximal effect. Put shortly:
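HepG2 cells stably carrying hCAR and a CYP2B6-2.2kb reporter; 15-concentration compounds plus PK11195 (final 0.75 uM), 23 hr at 37 C/5% CO2. Viability read by CellTiter-Fluor fluorescence.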

Test [8] is described as follows: qHTS assay to identify small molecule antagonists of the constitutive androstane receptor (CAR) signaling pathway - cell viability counter screen (AID 1224837). Also: nearly all actives have a fitted effect of over 45% in size. Also: potency is read from the fitted curve at half-maximal effect. Put shortly: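 Cytotoxicity counter-screen: CellTiter-Fluor fluorescence after 23 h compound exposure (15-point qHTS) in double-stable HepG2-CYP2B6-hCAR cells, with 50 nM CITCO added.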
A short description of test [9]: qHTS assay to identify small molecule antagonists of the estrogen related receptor signaling pathway with the pleiotropic PPARgamma coactivator (PGC) from Tox21 10K library - cell viability counter screen (AID 1224840; active = well fitted cell-killing curve with a large enough effect in the repeat runs, not every such curve was filed as active; also: nearly all actives have a fitted effect of over 40% in size; also: potency is read from the fitted curve at half-maximal effect). A digest of the protocol:
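Counter-screen for cytotoxicity: after 17.5 h compound exposure at 37 C, CellTiter-Fluor reagent added to PGC/ERR cells for 30 min and fluorescence read. Cells were seeded at 2,000 per well 6 h before dosing.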

Test [10] addresses Thyrotropin receptor (Homo sapiens) (UniProt P16473). Put plainly: qHTS assay to identify small molecule agonists of the thyroid stimulating hormone receptor (TSHR) signaling pathway (AID 1224843; calls by dose curve; also: nearly all actives have a fitted effect of over 45% in size; also: potency is read from the fitted curve at half-maximal effect). A digest of the protocol: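 Compounds are titrated over 15 concentrations, in triplicate, onto TSHR-HEK293 cells seeded at 800/well. Plates sit 30 min at room temperature before cAMP-d2 and anti-cAMP cryptate are added; signal is read after a further hour.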

For test [11], the target named is Nuclear receptor subfamily 1 group I member 3 (Homo sapiens) (UniProt Q14994). In words: qHTS assay to identify small molecule antagonists of the constitutive androstane receptor (CAR) signaling pathway (AID 1224838).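 Also: HepG2 cells stably expressing hCAR with CYP2B6 luciferase reporter stimulated by CITCO; nearly all actives have a fitted effect of over 40% in size.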 Also: potency is read from the fitted curve at half-maximal effect. Put shortly:
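Antagonism measured as luciferase signal (ONE-Glo, 30 min, room temperature) in CAR-stimulated cells: HepG2-CYP2B6-hCAR double-stable line exposed 24 hr at 37 C to compound in a 15-point series plus 50 nM CITCO.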

For test [12] the target is unchanged. Put plainly: qHTS assay to identify small molecule agonists of the constitutive androstane receptor (CAR) signaling pathway (AID 1224839). Also: nearly all actives have a fitted effect of over 15% in size. Also: potency is read from the fitted curve at half-maximal effect. A digest of the protocol: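 HepG2 cells stably co-transfected with hCAR and a CYP2B6-2.2kb luciferase reporter; compounds at 15 concentrations with 0.75 uM PK11195 present. After 24 hr at 37 C, luciferase read by ONE-Glo luminescence.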

Test [13] is described as follows: qHTS assay to identify small molecule antagonists of the estrogen related receptor signaling pathway with the pleiotropic PPARgamma coactivator (PGC) from Tox21 10K library (AID 1224841; call rule not given here; also: actives are mostly falling curves and most rising ones were filed inactive; nearly all actives have a fitted effect of over 50% in size; also: potency is read from the fitted curve at half-maximal effect). A digest of the protocol:
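Luminescence (One-Glo, 30 min at room temperature) after 18 h compound treatment at 37 C of PGC/ERR reporter cells plated at 2,000 cells/well and settled 6 h beforehand.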

Test [14] in a line: qHTS assay to identify small molecule agonists of the estrogen related receptor signaling pathway with the pleiotropic PPARgamma coactivator (PGC) from Tox21 10K library (AID 1224842). Also: nearly all actives have a fitted effect of over 15% in size. Also: potency is read from the fitted curve at half-maximal effect. Put shortly: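 PGC/ERR reporter cells (NTP line) were seeded 2,000 per well, rested 6 h at 37 C/5% CO2, then pin-dosed with compounds in DMSO for 18 h at 37 C; luciferase read by One-Glo luminescence after 30 min at room temperature.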

Each structure is given as a SMILES string. Several values for one entry are separate records, joined by “and”; a condition that tells them apart may be missing. Equal entries are not always repeated. Records with an inconclusive call do not appear. The source holds several records for some structures; these can differ, active in one and inactive in another. Activity calls are given as the source filed them. Unless noted, calls follow the shape of the dose curve; as a rule, active = well fitted curve in the direction sought with a large enough effect in the repeat runs; inconclusive = weak or mixed curves; inactive = no such curve, though single readings can be large; an effect the other way counts as inactive or inconclusive.

Chain of Thyrotropin receptor (Homo sapiens) (P16473 whole entry, looked up): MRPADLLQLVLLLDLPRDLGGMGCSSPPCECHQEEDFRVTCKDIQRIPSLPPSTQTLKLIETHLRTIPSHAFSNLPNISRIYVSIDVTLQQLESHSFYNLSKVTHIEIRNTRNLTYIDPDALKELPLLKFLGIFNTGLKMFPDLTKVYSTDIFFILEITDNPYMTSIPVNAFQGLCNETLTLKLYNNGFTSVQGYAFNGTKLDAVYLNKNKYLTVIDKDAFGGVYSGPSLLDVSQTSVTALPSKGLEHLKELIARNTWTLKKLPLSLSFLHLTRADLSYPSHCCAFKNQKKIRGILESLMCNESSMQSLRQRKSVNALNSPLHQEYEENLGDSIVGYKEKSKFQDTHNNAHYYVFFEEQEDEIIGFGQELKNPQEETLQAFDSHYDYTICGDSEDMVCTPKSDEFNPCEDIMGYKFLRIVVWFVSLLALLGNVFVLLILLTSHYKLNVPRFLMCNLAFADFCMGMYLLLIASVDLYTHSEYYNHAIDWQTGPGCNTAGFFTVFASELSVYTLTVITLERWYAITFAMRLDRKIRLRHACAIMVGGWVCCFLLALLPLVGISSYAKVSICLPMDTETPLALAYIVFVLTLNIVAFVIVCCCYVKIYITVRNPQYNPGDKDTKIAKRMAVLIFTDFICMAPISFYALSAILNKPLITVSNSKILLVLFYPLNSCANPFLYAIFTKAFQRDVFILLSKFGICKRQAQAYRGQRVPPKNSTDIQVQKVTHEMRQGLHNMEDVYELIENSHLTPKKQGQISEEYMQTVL
Chain of Nuclear receptor subfamily 1 group I member 3 (Homo sapiens) (Q14994 whole entry, looked up): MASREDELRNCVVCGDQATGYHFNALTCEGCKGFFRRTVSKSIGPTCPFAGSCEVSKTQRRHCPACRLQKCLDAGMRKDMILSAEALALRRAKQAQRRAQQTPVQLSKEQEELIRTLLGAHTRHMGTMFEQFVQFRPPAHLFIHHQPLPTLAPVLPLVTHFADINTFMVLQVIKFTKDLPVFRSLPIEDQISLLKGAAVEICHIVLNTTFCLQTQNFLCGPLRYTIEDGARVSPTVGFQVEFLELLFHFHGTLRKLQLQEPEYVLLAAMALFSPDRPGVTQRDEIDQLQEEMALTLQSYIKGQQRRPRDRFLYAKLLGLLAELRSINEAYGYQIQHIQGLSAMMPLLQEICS
Chain of Luciferin 4-monooxygenase (Photinus pyralis) (P08659 whole entry, looked up): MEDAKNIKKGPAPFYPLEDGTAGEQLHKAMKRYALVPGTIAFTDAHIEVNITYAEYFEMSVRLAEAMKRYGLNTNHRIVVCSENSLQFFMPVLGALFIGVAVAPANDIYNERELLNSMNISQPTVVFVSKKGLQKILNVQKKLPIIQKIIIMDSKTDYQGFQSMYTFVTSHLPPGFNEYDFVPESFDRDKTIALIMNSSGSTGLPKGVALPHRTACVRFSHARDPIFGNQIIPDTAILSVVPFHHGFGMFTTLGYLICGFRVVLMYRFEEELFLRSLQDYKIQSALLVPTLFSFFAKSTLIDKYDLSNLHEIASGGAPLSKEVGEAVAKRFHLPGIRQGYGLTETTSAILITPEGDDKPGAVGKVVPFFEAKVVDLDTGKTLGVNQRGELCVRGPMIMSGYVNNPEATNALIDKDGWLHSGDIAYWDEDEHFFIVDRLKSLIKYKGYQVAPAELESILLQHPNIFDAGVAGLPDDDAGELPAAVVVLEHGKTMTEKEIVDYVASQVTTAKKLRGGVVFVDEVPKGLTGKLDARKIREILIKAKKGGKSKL

In the case of `CC(C)COC(=O)c1ccccc1C(=O)OCC(C)C`, the Potency entry in test [1], in [2], in [3], in test [4], in test [5] and in [6] was “inactive” in each case. Also, the Potency result in test [7], in test [8], in test [9] and in test [10] was “inactive” in each case.

As to `CCC[CH2][Sn]([Cl])([Cl])[CH2]CCC`, the Potency in [1] was 1.76 µM (active) and 3.09 µM (active); in [2], 13.9 µM (active) and 27.3 µM (active); in [3], 310 nM (active) and 344 nM (active); in test [7], 0.874 µM (active); in test [8], 874 nM (active) and 864 nM (active); in test [11] it was 552 nM (active) and 686 nM (active). The Potency is 492 nM (active) and 486 nM (active) in test [9]; 196 nM (active) and 96.9 nM (active) in [13]. Further, the Potency entry in [12] and in test [14] was “inactive” in each case.

With `O=C1CCCO1`, the Potency result in [1], in test [2], in test [3], in test [4], in test [6] and in test [7] was “inactive” in each case. The Potency entry in [8], in test [11], in test [12], in [9] and in test [13] was “inactive” in each case.

Take `CCOP(=S)(OCC)OP(=S)(OCC)OCC`: the Potency entry in test [1], in test [2], in test [3], in [4], in test [7] and in [8] was “inactive” each time. In addition, the Potency entry in test [11], in test [12], in test [9] and in [13] was “inactive” each time.

For `CCOP(=S)(OCC)SCn1c(=O)oc2cc(Cl)ccc21`, the Potency result in test [1], in test [2], in [3], in test [4], in [7] and in test [8] was “inactive” throughout. The Potency result in test [11], in test [9] and in test [10] was “inactive” each time. Besides, the Potency was 38.2 µM (active) in [6]; 58.4 µM (active) and 24.3 µM (active) in test [12].

For `S=c1[nH]c2ccccc2[nH]1`, the Potency entry in [1], in test [2], in [3], in [4], in test [6] and in test [7] was “inactive” each time. Besides, the Potency entry in test [8], in test [12], in test [9] and in test [10] was “inactive” each time. Besides, the Potency in [11] was 54.6 µM (active) and inactive.

Turning to `Clc1ccc(C(Cl)(Cl)Cl)cc1`, the Potency entry in test [1], in test [2], in test [3], in [4], in test [5] and in test [6] was “inactive” each time. The Potency result in test [7], in [8], in test [9] and in [13] was “inactive” in each case.

`CCCCOCC1CO1` (stereo not drawn): the Potency result in test [1], in test [2], in test [3], in [4], in [6] and in [7] was “inactive” throughout. Also, the Potency entry in test [8], in test [11], in test [12], in [9], in [13] and in test [14] was “inactive” each time. The Potency result in test [10] is “inactive”.

Consider `ClCC(Cl)CCl`, for which the Potency entry in test [1], in [2], in test [3], in test [4], in test [6] and in test [7] was “inactive” in each case. Further, the Potency entry in [8], in test [11], in test [12], in test [9] and in [13] was “inactive” in each case.

As to `CC(C)(c1ccccc1)c1ccc(O)c(C(C)(C)c2ccccc2)c1`, the Potency in test [1] is 13.7 µM (active) and 15.5 µM (active); in [2], 54 µM (active) and 61.1 µM (active); in [3], 27.1 µM (active) and 27.3 µM (active); in test [12], 7.7 µM (active); in test [9], 54 µM (active) and 54.5 µM (active); in test [13], 48.1 µM (active). Moreover, the Potency result in [6] was “inactive”.

For `Cc1cccc(N=Nc2ccc(N(C)C)cc2)c1`, the Potency result in test [1], in test [2], in [3], in test [11] and in [13] was “inactive” in each case. Besides, the Potency is 69.8 nM (active) and 34.4 µM (active) in [4]; 456 nM (active) and 894 nM (active) in test [6]; 78.3 µM (active) in test [7]; 2.78 µM (active) and 3.06 µM (active) in test [12]; 1.56 µM (active) and 2.73 µM (active) in test [14].

For the compound `N#Cc1nn(-c2c(Cl)cc(C(F)(F)F)cc2Cl)c(N)c1S(=O)C(F)(F)F` (stereo not drawn), the Potency entry in [1], in [2], in test [4], in [6], in test [8] and in test [11] was “inactive” in each case. In addition, the Potency result in test [12], in test [9], in [14] and in test [10] was “inactive” each time. The Potency in test [13] is 7.74 µM (active) and 21.1 µM (active).

Regarding `CC(C)(O)C(=O)Nc1ccc([N+](=O)[O-])c(C(F)(F)F)c1`, the Potency entry in test [1], in test [2], in [3], in test [4], in test [6] and in test [7] was “inactive” in each case. Moreover, the Potency entry in [8], in test [11], in [9] and in test [10] was “inactive” in each case. In addition, the Potency in test [13] is 27.9 µM (active).

In the case of `CN(C)P(=O)(N(C)C)N(C)C`, the Potency result in [1], in test [2], in test [3], in [4], in [5] and in test [6] was “inactive” throughout. Besides, the Potency entry in [7], in test [8], in test [9], in [13] and in test [10] was “inactive” in each case.

As to `C[N+](C)(C)C`, the Potency result in test [1], in test [2], in test [4], in test [5], in [6] and in test [7] was “inactive” throughout. Also, the Potency result in test [8], in test [11], in [12] and in test [9] was “inactive” throughout.

Turning to `ClC(Cl)=C(Cl)C(Cl)=C(Cl)Cl`, the Potency entry in test [1], in [2], in test [3], in test [4], in test [5] and in test [6] was “inactive” each time. The Potency entry in test [7], in test [8], in test [9] and in test [10] was “inactive” each time.

For the compound `Brc1ccc(Br)cc1`, the Potency entry in test [1], in test [2], in test [3], in [4], in test [6] and in test [7] was “inactive” throughout. For the same compound, the Potency entry in test [8], in test [11], in test [12], in [9] and in [13] was “inactive” throughout.

On to `Nc1ccc2ccccc2c1`, for which the Potency entry in test [1], in test [2], in test [3], in test [6], in [7] and in test [8] was “inactive” in each case. Further, the Potency result in [11], in test [9], in test [13] and in test [14] was “inactive” each time. Besides, the Potency in [4] is 33.2 µM (active); in test [12] it was 52.6 µM (active) and 48.6 µM (active).

As for `CCCCC(C#N)(Cn1cncn1)c1ccc(Cl)cc1` (stereo not drawn), the Potency result in test [1], in test [2], in test [3], in test [4], in test [6] and in [7] was “inactive” in each case. Moreover, the Potency result in test [8], in test [11], in [12], in test [9], in test [13] and in [14] was “inactive” throughout.

For the compound `CC(C)(c1ccccc1)c1ccc(O)cc1`, the Potency in [1] was 43.3 µM (active) and 54.9 µM (active); in test [3], 61.1 µM (active); in [12] it was 27.1 µM (active) and 13.7 µM (active); in [10] it was 60.6 µM (active) and 54.5 µM (active). Also, the Potency entry in test [2], in [4], in test [6], in test [7], in test [8] and in test [11] was “inactive” in each case. Besides, the Potency result in test [9] is “inactive”.
